{"source": "PubChem BioAssay (NCATS)", "note": "Inconclusive results are not listed. Values without a mark were called inactive. Active and inactive are the calls of the source. The call rests on the fitted dose curve; in most records, active means well fitted activation curve with a large enough effect; inconclusive means small, poorly fitted or top-dose-only effect; inactive means no such curve, though single readings can be large or run the other way. Potency means the concentration at half of the fitted maximal effect.", "data": [{"biological_target": "Cellular tumor antigen p53 (Homo sapiens) (UniProt P04637)", "sequence (P04637 whole entry, looked up)": "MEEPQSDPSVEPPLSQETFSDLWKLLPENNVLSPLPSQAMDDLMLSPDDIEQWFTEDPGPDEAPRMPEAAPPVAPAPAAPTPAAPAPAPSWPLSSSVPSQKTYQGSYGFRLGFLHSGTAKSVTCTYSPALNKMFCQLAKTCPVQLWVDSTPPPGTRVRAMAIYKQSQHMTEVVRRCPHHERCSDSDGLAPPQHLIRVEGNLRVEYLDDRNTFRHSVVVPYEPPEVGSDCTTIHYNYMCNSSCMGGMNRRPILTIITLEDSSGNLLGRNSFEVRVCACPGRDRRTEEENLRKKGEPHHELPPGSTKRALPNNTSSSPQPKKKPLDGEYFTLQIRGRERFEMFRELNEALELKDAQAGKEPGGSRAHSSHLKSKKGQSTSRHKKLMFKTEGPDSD", "assay": "Primary qHTS for small molecule compounds that upregulate eGFP-tagged delta133p53alpha (in N-terminal) cells. (AID 2060322); further: nearly all actives have a fitted effect of over 75% in size;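 on activation: series mostly up to about 56 µM; 0% = DMSO vehicle and 100% = reference activator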", "settings": "NCI-H358 eGFP-delta133p53alpha fluorescence, 24 h; activation: stronger effect = higher value", "method_in_brief": "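NCI-H358 cells pre-induced 24 h with 10 ng/ml doxycycline for eGFP-delta133p53alpha, plated dox-free and exposed 24 h at 37C to titrated compounds. Fixed, Hoechst-stained; gated GFP peak intensity by laser scanning cytometry, normalized to DMSO (0%) and 57.5 uM 5-azacytidine (100%).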", "units": {"activation": "%"}, "values": [{"smiles": "Cc1cnn(-c2ccccc2)c1NC(=O)COCc1ccccc1", "activation": 0.333}, {"smiles": "CC(C)CN(C[C@@H](O)[C@H](Cc1ccccc1)NC(=O)O[C@@H]1CO[C@H]2OCC[C@H]21)S(=O)(=O)c1ccc(N)cc1", "activation": -7.16}, {"smiles": "COc1cc(O)cc(C)c1C(=O)OC1C(CO)OC(OC2C(O)C(O)C(O)C(O)C2O)C(O)C1O", "note": "(configuration not stated)", "activation": -29}, {"smiles": "CC1CCC2C(C(=O)O)=CC3CC(C)(C)CC132", "note": "(configuration not stated)", "activation": 2.29}, {"smiles": "C=C[C@H]1[C@H](O[C@@H]2O[C@H](CO[C@@H]3OC[C@](O)(CO)[C@H]3O)[C@@H](O)[C@H](O)[C@H]2O)OC=C2C(=O)OCC[C@H]21", "activation": 5.36}, {"smiles": "C/C=C(\\C)C(=O)OC1C=C(C)CC(OC(=O)c2ccc(O)cc2)C2C1(C)CCC2(O)C(C)C", "note": "(configuration not stated)", "activation": -7.63}, {"smiles": "O=C(CCC1CCN(Cc2ccccc2)CC1)c1ccc2c(c1)NCCCC2", "activation": 6.33}, {"smiles": "Nc1nc(Nc2ccc3c(c2)CCC(N2CCCC2)CC3)nn1-c1cc2c(nn1)-c1ccccc1CCC2", "note": "(configuration not stated)", "Potency": "26.9 µM (active)"}, {"smiles": "CCC1OC(=O)C(C)CC(C)C(=O)/C(C)=C/C(C)C(=O)/C=C/C1(C)O", "note": "(configuration not stated)", "activation": 3.05}, {"smiles": "CO[C@@]12CC3[C@@H]([C@@H](O)[C@@H](OC(C)=O)C4[C@](C)(COC(C)=O)CCC[C@]34C)[C@@H](C)C1=CC(=O)O2", "note": "(some centres not stated)", "activation": -3.05}, {"smiles": "Cn1c(=O)c(F)c(Nc2ccc(I)cc2F)c2c(=O)n(CC(O)CO)cnc21", "note": "(configuration not stated)", "activation": 14.3}, {"smiles": "CC(C)c1ccc2c(c1)[C@H](O)CC1[C@@](C)(C(=O)O)CCC[C@]21C", "note": "(some centres not stated)", "activation": -4.46}]}]}
